Measurements from publication PMC7862700, “An all-to-all approach to the identification of sequence-specific readers for epigenetic DNA modifications on cytosine”.

Legend:
Assay in all cases: DAPPL (digital affinity profiling via proximity ligation, sequencing); 10 mM Tris-HCl pH 7.5, 50 mM NaCl, 1 mM DTT, 4% glycerol, room temperature, 30 min; GST-TFs on glutathione beads, 16-mer random dsDNA library, 0.1% formaldehyde crosslink after washing; high values mean tight binding
[1] = biological target: T1, FEV (Homo sapiens, UniProt Q99581 1-238); settings: protein: recombinant; tags: N-terminal GST; dsDNA, one strand shown
T1 sequence: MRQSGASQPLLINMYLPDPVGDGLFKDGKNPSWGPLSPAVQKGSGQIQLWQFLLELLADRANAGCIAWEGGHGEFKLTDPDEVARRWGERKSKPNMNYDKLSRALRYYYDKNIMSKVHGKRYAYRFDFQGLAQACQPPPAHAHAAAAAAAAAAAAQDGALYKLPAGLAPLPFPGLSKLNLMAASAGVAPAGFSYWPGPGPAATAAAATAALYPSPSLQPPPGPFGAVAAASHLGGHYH
Outline: (§1)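 Sequencing on an Illumina NextSeq500 followed washing, crosslinking with 0.1% formaldehyde, proximity ligation (BsaI/T4 ligase, 1 h, 37 °C) and PCR amplification of pools that had been incubated for 30 min at room temperature with 200 nmole of a random double-stranded 16-mer DNA library in Tris/NaCl/DTT/glycerol buffer. Each pool held DNA-barcoded human transcription factors, expressed in yeast as GST fusions and captured on glutathione beads, plus a tag-only sample. Binding signal is a hexamer's read frequency for a factor divided by its frequency in the tag-only sample.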

[2] = biological target: ETV5 (Homo sapiens, UniProt P41161 1-510); settings: protein: recombinant; tags: N-terminal GST; dsDNA, one strand shown
ETV5, sequence (P41161 whole entry): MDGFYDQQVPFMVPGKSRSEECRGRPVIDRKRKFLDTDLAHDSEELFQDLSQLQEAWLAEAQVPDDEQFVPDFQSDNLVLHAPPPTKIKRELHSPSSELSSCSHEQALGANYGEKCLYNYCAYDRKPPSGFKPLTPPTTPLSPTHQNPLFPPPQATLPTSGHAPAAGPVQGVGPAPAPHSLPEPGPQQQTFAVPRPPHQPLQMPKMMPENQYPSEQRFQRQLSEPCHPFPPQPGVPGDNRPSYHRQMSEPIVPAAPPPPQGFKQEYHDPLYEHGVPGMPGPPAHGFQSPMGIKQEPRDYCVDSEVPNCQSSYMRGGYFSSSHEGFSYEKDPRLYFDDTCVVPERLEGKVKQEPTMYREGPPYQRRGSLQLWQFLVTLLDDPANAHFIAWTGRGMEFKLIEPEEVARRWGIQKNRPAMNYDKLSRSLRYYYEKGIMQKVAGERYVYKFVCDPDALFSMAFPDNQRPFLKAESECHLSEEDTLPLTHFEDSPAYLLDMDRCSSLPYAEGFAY
Outline: as §1

[3] = biological target: HSF1 (Homo sapiens, UniProt Q00613 1-529); settings: protein: recombinant; tags: N-terminal GST; chain copies: 3; dsDNA, one strand shown
HSF1, sequence (Q00613 whole entry): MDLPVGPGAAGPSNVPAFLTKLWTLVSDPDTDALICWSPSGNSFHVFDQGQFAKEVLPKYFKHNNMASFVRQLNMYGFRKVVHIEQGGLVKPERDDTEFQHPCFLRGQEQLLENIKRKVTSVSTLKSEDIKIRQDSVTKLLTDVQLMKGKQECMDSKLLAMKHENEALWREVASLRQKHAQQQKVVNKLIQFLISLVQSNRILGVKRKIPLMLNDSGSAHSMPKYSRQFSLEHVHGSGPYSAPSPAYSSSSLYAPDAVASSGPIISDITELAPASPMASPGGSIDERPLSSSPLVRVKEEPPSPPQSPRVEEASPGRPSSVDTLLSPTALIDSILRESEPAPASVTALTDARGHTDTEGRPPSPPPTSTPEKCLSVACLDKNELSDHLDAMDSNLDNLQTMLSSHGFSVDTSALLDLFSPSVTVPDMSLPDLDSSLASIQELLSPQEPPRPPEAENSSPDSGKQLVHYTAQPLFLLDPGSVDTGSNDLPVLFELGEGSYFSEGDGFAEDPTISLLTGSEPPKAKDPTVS
Outline: as §1

[4] = biological target: T2, SPIC (Homo sapiens, UniProt Q8N5J4 1-248); settings: protein: recombinant; tags: N-terminal GST; dsDNA, one strand shown
T2 sequence: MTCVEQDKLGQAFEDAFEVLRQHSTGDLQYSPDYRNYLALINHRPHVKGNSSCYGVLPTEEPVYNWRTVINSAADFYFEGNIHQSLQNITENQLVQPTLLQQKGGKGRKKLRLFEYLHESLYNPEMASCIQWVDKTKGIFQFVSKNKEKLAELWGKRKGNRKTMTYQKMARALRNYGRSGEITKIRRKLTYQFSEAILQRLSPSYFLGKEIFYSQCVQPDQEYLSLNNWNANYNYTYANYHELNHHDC
Outline: as §1

[5] = biological target: ELF4 (Homo sapiens, UniProt Q99607 1-663); settings: protein: recombinant; tags: N-terminal GST; dsDNA, one strand shown
ELF4, sequence (Q99607 whole entry): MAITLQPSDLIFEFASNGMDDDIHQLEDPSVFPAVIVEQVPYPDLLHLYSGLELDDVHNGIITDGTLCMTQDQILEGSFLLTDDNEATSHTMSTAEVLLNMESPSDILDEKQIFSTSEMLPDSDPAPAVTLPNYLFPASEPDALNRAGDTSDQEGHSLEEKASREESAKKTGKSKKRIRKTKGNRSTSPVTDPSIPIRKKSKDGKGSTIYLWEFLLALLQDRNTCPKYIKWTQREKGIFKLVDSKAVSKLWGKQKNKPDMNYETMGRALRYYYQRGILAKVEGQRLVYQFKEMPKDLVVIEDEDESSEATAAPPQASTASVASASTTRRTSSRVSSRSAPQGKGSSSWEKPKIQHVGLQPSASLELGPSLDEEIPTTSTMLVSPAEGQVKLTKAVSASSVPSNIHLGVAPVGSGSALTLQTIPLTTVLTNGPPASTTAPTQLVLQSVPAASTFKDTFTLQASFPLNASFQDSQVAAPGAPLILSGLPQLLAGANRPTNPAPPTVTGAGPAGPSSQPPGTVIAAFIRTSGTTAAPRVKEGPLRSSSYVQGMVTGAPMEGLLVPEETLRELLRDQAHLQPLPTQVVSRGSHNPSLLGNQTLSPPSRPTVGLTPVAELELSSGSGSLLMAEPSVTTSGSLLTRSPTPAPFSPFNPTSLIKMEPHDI
Outline: as §1

[6] = biological target: T3, ELK4 (Homo sapiens, UniProt P28324-2 1-405); settings: protein: recombinant; tags: N-terminal GST; dsDNA, one strand shown
T3 sequence: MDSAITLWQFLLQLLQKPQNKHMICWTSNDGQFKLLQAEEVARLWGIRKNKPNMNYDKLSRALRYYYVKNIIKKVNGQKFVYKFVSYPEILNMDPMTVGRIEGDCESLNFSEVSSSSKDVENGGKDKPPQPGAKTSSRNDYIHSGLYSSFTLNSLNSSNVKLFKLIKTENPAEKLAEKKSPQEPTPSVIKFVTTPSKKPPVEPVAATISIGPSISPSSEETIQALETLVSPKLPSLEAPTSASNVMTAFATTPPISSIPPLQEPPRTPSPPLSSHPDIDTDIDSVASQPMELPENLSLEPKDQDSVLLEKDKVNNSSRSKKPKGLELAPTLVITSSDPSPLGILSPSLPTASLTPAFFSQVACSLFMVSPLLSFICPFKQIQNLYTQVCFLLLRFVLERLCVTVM
Outline: as §1

[7] = biological target: T4, ETV2 (Homo sapiens, UniProt O00321 1-342); settings: protein: recombinant; tags: N-terminal GST; dsDNA, one strand shown
T4 sequence: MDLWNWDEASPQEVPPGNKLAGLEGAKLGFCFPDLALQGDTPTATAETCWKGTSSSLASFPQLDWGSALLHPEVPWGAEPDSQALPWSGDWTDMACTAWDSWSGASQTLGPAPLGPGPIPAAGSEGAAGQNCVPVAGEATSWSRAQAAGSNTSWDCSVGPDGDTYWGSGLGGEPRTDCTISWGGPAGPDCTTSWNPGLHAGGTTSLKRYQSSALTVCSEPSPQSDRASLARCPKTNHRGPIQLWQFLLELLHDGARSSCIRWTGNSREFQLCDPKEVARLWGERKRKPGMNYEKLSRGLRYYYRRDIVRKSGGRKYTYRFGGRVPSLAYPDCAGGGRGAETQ
Outline: as §1

[8] = biological target: T5, ELF3 (Homo sapiens, UniProt P78545 1-371); settings: protein: recombinant; tags: N-terminal GST; dsDNA, one strand shown
T5 sequence: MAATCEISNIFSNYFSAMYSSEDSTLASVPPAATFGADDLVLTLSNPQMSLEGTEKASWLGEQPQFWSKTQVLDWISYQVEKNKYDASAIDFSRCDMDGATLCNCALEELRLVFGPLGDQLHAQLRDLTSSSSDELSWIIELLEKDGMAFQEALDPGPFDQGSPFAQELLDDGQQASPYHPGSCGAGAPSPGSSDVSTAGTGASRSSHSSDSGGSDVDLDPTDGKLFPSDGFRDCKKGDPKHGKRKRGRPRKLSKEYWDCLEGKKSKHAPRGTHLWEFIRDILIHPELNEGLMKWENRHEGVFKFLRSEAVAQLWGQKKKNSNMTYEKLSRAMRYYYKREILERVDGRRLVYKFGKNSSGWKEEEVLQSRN
Outline: as §1

[9] = biological target: CRX (Homo sapiens, UniProt O43186 1-299); settings: protein: recombinant; tags: N-terminal GST; dsDNA, one strand shown
CRX, sequence (O43186 whole entry): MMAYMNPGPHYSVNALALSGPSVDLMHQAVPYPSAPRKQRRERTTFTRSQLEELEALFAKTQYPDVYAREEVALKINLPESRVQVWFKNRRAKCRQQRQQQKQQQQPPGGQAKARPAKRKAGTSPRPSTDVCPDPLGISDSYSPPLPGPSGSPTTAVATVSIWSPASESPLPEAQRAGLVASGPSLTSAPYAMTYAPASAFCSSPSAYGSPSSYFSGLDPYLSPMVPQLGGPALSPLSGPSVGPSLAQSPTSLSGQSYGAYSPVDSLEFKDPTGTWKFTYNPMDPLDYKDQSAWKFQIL
Outline: as §1

[10] = biological target: ETV1 (Homo sapiens, UniProt P50549 1-477); settings: protein: recombinant; tags: N-terminal GST; dsDNA, one strand shown
ETV1, sequence (P50549 whole entry): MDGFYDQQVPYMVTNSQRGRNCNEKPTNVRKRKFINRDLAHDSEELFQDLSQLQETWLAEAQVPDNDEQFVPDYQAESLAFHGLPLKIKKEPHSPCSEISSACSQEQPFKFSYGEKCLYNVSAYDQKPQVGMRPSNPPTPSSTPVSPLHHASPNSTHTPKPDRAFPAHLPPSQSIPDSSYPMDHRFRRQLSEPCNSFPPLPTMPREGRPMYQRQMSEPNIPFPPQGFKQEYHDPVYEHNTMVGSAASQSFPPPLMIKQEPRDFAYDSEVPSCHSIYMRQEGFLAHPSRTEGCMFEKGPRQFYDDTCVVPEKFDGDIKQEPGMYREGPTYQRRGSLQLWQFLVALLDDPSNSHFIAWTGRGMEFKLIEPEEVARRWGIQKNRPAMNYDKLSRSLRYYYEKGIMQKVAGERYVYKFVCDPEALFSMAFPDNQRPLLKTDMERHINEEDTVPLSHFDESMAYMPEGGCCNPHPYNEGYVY
Outline: as §1

[11] = biological target: T6, ERF (Homo sapiens, UniProt P50548 1-548); settings: protein: recombinant; tags: N-terminal GST; dsDNA, one strand shown
T6 sequence: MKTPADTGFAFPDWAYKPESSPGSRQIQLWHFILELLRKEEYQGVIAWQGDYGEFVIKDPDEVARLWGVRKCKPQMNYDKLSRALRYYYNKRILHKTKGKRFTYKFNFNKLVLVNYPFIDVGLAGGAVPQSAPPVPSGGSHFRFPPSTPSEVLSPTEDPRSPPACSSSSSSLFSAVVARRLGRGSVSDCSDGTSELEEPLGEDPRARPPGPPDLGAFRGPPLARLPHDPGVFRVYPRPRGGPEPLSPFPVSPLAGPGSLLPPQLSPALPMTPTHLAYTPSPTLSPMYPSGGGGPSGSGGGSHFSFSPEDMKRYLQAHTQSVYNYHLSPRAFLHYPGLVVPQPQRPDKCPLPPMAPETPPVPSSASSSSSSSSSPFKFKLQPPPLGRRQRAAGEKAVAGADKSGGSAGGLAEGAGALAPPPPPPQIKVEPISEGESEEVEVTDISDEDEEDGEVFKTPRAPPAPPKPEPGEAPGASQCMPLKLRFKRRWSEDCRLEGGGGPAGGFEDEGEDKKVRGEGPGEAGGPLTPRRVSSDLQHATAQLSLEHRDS
Outline: as §1

[12] = biological target: T7, ETV3L (Homo sapiens, UniProt Q6ZN32 1-361); settings: protein: recombinant; tags: N-terminal GST; dsDNA, one strand shown
T7 sequence: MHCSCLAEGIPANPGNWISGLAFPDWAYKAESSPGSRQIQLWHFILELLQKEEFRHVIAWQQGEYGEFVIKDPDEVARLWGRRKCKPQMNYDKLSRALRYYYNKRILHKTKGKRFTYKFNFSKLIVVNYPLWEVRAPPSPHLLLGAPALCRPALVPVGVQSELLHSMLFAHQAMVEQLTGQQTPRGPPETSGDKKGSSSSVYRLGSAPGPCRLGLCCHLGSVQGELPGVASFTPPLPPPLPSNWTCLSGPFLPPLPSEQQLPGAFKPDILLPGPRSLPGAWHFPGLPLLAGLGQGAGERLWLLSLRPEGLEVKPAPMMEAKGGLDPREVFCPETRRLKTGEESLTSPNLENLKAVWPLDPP
Outline: as §1

[13] = biological target: T8, ETS2 (Homo sapiens, UniProt P15036 1-469); settings: protein: recombinant; tags: N-terminal GST; dsDNA, one strand shown
T8 sequence: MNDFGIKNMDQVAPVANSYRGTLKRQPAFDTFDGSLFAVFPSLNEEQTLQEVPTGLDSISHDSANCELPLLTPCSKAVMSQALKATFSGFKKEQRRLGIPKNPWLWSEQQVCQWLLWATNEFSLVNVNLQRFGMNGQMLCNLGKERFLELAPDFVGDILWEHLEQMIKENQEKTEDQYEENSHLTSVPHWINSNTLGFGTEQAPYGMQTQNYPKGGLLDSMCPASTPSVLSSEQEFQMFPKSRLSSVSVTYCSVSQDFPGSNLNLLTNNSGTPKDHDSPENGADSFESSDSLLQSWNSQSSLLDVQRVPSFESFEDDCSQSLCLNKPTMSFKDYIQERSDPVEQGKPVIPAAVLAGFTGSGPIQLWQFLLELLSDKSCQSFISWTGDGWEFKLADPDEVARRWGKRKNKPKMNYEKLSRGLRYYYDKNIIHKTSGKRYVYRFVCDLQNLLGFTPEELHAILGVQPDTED
Outline: as §1

[14] = biological target: T9, SPDEF (Homo sapiens, UniProt O95238 1-335); settings: protein: recombinant; tags: N-terminal GST; dsDNA, one strand shown
T9 sequence: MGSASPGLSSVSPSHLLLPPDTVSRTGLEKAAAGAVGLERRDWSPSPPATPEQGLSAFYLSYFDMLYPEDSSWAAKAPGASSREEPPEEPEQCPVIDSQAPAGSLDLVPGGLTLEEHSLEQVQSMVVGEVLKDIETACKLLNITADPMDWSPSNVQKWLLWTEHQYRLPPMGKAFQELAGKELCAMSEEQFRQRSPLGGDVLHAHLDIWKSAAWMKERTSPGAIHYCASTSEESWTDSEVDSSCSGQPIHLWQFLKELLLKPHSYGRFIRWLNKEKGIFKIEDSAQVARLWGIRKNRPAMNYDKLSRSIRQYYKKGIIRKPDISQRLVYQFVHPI
Outline: as §1

[15] = biological target: T10, ETV7 (Homo sapiens, UniProt Q9Y603 1-341); settings: protein: recombinant; tags: N-terminal GST; dsDNA, one strand shown
T10 sequence: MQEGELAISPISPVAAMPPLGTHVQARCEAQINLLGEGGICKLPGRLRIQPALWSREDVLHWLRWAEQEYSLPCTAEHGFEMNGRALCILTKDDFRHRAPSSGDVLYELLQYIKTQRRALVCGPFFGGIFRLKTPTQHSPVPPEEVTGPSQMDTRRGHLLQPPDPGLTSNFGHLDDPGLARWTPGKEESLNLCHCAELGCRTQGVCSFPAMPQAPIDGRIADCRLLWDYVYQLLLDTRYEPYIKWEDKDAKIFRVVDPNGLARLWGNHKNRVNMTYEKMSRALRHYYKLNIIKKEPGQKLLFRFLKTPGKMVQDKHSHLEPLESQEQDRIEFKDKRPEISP
Outline: as §1

[16] = biological target: T11, ELF5 (Homo sapiens, UniProt Q9UKW6-2 1-255); settings: protein: recombinant; tags: N-terminal GST; dsDNA, one strand shown
T11 sequence: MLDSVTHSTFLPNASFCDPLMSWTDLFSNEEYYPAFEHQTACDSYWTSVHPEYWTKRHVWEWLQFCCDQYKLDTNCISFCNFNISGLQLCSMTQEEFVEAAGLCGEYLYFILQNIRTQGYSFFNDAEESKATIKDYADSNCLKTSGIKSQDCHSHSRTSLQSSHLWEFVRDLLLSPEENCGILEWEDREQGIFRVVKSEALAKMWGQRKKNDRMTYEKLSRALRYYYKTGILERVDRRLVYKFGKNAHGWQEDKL
Outline: as §1

[17] = biological target: T12, ETV3 (Homo sapiens, UniProt P41162-2 1-143); settings: protein: recombinant; tags: N-terminal GST; dsDNA, one strand shown
T12 sequence: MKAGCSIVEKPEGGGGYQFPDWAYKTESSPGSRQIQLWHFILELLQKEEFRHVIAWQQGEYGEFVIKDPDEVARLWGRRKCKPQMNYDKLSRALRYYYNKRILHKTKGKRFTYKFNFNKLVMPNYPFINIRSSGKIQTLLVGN
Outline: as §1

[18] = biological target: ETV6 (Homo sapiens, UniProt P41212 1-452); settings: protein: recombinant; tags: N-terminal GST; dsDNA, one strand shown
ETV6, sequence (P41212 whole entry): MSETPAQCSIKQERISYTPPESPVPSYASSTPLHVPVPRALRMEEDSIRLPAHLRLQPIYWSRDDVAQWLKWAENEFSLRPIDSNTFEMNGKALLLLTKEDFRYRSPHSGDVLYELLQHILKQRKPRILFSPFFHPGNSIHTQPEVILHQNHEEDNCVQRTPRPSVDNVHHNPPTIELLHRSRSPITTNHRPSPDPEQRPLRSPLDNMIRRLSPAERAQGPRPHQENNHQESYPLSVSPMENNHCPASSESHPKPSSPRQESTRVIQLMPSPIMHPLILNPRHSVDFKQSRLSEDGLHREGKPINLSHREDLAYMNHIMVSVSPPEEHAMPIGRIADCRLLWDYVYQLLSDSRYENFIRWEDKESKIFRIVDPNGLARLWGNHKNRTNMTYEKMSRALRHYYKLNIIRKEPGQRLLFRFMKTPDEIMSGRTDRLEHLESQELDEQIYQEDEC
Outline: as §1

## CTTAAA
[1]
  binding signal: 1.21 fold enrichment (6-mer frequency, TF over GST control)
[2]
  binding signal: 1.21 fold enrichment (6-mer frequency, TF over GST control)
[3]
  binding signal: 1.65 fold enrichment (6-mer frequency, TF over GST control)
[4]
  binding signal: 1.21 fold enrichment (6-mer frequency, TF over GST control)
[5]
  binding signal: 1.12 fold enrichment (6-mer frequency, TF over GST control)
[6]
  binding signal: 1.11 fold enrichment (6-mer frequency, TF over GST control)
[7]
  binding signal: 1.1 fold enrichment (6-mer frequency, TF over GST control)
[8]
  binding signal: 1.2 fold enrichment (6-mer frequency, TF over GST control)
[9]
  binding signal: 2.38 fold enrichment (6-mer frequency, TF over GST control)
[10]
  binding signal: 1.25 fold enrichment (6-mer frequency, TF over GST control)
[11]
  binding signal: 1.17 fold enrichment (6-mer frequency, TF over GST control)
[12]
  binding signal: 1.3 fold enrichment (6-mer frequency, TF over GST control)
[13]
  binding signal: 1.28 fold enrichment (6-mer frequency, TF over GST control)
[14]
  binding signal: 1.27 fold enrichment (6-mer frequency, TF over GST control)
[15]
  binding signal: 1.19 fold enrichment (6-mer frequency, TF over GST control)
[16]
  binding signal: 1.16 fold enrichment (6-mer frequency, TF over GST control)
[17]
  binding signal: 1.22 fold enrichment (6-mer frequency, TF over GST control)
[18]
  binding signal: 1.26 fold enrichment (6-mer frequency, TF over GST control)
